Assay outcomes deposited in PubChem BioAssay by National Center for Advancing Translational Sciences (NCATS).
Compounds with a hit are over-represented: about 6.5% of the library has one in this group of screens.
Lassa entry inh: inhibitors of Lassa virus binding or cell entry; Lassa virus pseudotype entry inhibition, cell reporter; Potency, µM (doses to about 37.9 µM), inactives show at the highest dose activity change, negative = inhibition, most hits filed as inhibitors; hit rate 1.2% among 300,000; calls by dose curve; tested in HEK293 cells; further: potency means the concentration at half of the fitted maximal effect; nearly all actives have a fitted effect of over 50% in size
FMDV inh: foot and mouth disease virus antiviral activity | Potency, µM (top dose mostly 57.9 µM), without a hit: at the top dose activity change, negative = inhibition, hits mostly inhibitors | FMDV antiviral cell-based qHTS | hit rate 1.2% among 410,000; calls by dose curve; tested in HEK293T cells; further: read-out not given here; potency means the concentration at half of the fitted maximal effect; nearly all actives have a fitted effect of over 45% in size
HCMV antiviral: inhibitors of human cytomegalovirus; HFF cells, HCMV-luciferase reporter, 72 h; active compounds read low; activity change, negative = inhibition, % at 57.5 µM; AID 1259415; hit rate 4.5% among 410,000; in the data active means activity change below about -60%; inconclusive means no clear call, values can overlap the other calls; inactive means above about -39%
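Steps: HFFs plated, 16 h 37C; compounds added; HCMV-luciferase added to MOI 1 PFU/cell; 72 h 37C; OneGlo reagent, 5 min room temperature; luminescence read, normalized to controls.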
Vaccinia mCherry: inhibitors of vaccinia virus infection (mCherry reporter signal) | AID 720579 | hit rate 0.63% among 310,000 | Potency, µM (doses to about 36.5 µM), for inactives: at the highest dose activity change, negative = inhibition, most hits filed as inhibitors | Vaccinia virus mCherry reporter infection, fluorescence; calls by dose curve; tested in A549 cells; further: potency means the concentration at half of the fitted maximal effect; nearly all actives have a fitted effect of over 35% in size
Vaccinia Venus: inhibitors of vaccinia virus (Venus reporter) | Vaccinia virus Venus reporter expression, fluorescence | Potency, µM (titrated, usually from 36.5 µM), for the others: top-dose activity change, negative = inhibition, most hits filed as inhibitors | hit rate 0.46% among 330,000 | AID 720580; calls by dose curve; tested in A549 cells; further: potency means the concentration at half of the fitted maximal effect; nearly all actives have a fitted effect of over 30% in size
Marburg entry inh: Marburg virus entry inhibition | AID 540276 | hit rate 1.8% among 300,000 | Marburg virus pseudotyped entry inhibition, cell reporter | Potency, µM (titrated, usually from 37.8 µM), inactives show at the top dose activity change, negative = inhibition, actives largely listed as inhibitors; calls by dose curve; tested in HEK293 cells; further: potency means the concentration at half of the fitted maximal effect
Active calls of the source: *; i = inactive; ? = inconclusive; · = no result shown; ! = not confirmed by another sample; [ ] = remark or other dose. On the % scale 0 is the no-effect control and ±100 the full control effect.

SMILES	Lassa entry inh	FMDV inh	HCMV antiviral	Vaccinia mCherry	Vaccinia Venus	Marburg entry inh
COC(=O)[C@H](N)Cc1ccc(Cl)cc1	·	·	·	·	·	-20%
CC[n+]1c(-c2ccc(C)cc2)csc1Nc1c(C)n(C)n(-c2ccccc2)c1=O	?	32µM*	-88*	-24%	-27%	?
COc1ccc(-c2cc3nc4n(c(=O)c3s2)CCCCC4)cc1	4%[46.1 µM]	-9%	31	-14%	-4%	?
CC(=Nc1ccccc1N)c1c(C)cc(=O)n(O)c1O	·	21%	·	·	·	·
CC(C)CCOc1ccc(CC(=O)NO)cc1	·	·	·	4%	-16%	·
Cc1ccc(NC(=O)COC(=O)c2ccccc2OCC(=O)Nc2ccc(Br)cc2)c(Br)c1	·	·	·	i	-8%	·
O=S(=O)(c1ccc(NC(=S)N2CCN(c3ccccc3F)CC2)cc1)N1CCOCC1	-30%	?	?	-18%	-26%	?
CC(C)Oc1ccc(Nc2cc3[nH]c(-c4cccc(F)c4)cc3cn2)cc1	·	·	-30	·	·	·
Cc1ccc(-c2ccnc(-n3ncc(C(=O)NCCN4CCOCC4)c3C3CC3)n2)o1	·	-21%	·	i	-18%	·
COC(=O)CC(=O)CSc1nc2cc(C(=O)NCC(C)C)ccc2c(=O)n1CCc1ccccc1	?	-18%	-94*	-9%	-12%	·
Cn1c(NCc2ccccc2)nc2cc(-c3ccccc3)sc2c1=O	·	11%	-4	15%	-5%	·
COc1cccc(/C=N/Nc2ccc(C(=O)O)cc2)c1O	·	3.5µM*	-95*	-9%	-13%	·
COc1ccccc1Cc1c(-c2cccc(Cl)c2)nc2c3ccccc3ccn12	·	·	61	·	·	·
CC(=O)Nc1ccc(NC2=C(Cl)C(=O)c3ccccc3C2=O)cc1	?	28µM*	-101*	?	?	?
NS(=O)(=O)c1ccc(CCNc2nn3c(-c4ccc(F)c(Cl)c4)cnc3s2)cc1	·	?	-75*	10%	-21%	·
c1ccc(-n2ncc3c(NC[C@@H]4CCCO4)ncnc32)cc1	·	·	·	·	·	-18%
CC(C)(C)c1ccc(/C=N/NC(=S)NCc2ccccc2)cc1	0.26µM*	-5%	-24	-10%	-18%	1%
COc1ccc(C=CC(=O)c2c(N)n(C)c(=O)n(C)c2=O)cc1	·	·	54	·	·	·
CN(C)c1ccc(/C=C2\C(=O)Nc3ccccc32)cc1	?	-4%	·	-12%	-19%	2µM*
Cc1cc(O)c(C(=O)/C=C/c2ccc(C(C)C)cc2)c(=O)o1	·	1%	34	·	·	·
N#Cc1nc(COc2ccc(-c3ccccc3)cc2)oc1N1CCC(C(N)=O)CC1	·	·	·	i	-14%	·
COc1ccc(C(C)=O)cc1CSc1nnc(Nc2ccc(C)cc2)s1	?	0%	-61*	?	-26%	?
COc1cc(CN2CCc3nc(N4CCN(c5ccccn5)CC4)ncc3C2)cc(OC)c1OC	?	?	-63*	-7%	?	·
CC(=O)NCc1nc2cccnc2n1Cc1ccccc1	3%[46.1 µM]	-10%	-19	-12%	-6%	·
FC(F)(F)c1ccncc1-c1nnnn1-c1ccc(Cl)cc1	-5%	-26%	?	i	-3%	?
SMILES	Lassa entry inh	FMDV inh	HCMV antiviral	Vaccinia mCherry	Vaccinia Venus	Marburg entry inh
CCOc1ccc(N(CC)S(=O)(=O)c2cc(Br)cc3c2N(C(C)=O)C(C)C3)cc1 (stereo unspecified)	?	11µM*	-63*	?	-22%	?
CC(C)N(Cc1ccccc1)C(=O)CN1C(=O)CSc2ccc(S(=O)(=O)N3CCCC3)cc21	?	-10%	-22	-19%	-16%	·
Cc1ccc(NC(=O)Nc2nnc(SCC(=O)N(C(C)C)C(C)C)s2)cc1	-8%[46.1 µM]	0%	-80*	-4%[7.34 µM]	-13%[7.34 µM]	·
COc1cc(-c2nc(-c3ccc(NC(=O)c4ccc5c(c4)OCO5)cc3)no2)cc(OC)c1OC	-6%	-24%	60	-18%	-15%	?
CC(=O)Nc1ccc(S(=O)(=O)Nc2nccc(/C=C/c3ccc(Cl)cc3)n2)cc1	?	-21%	-73*	-17%	-12%	?
Cc1ccccc1Nc1nc(N)nc(CCl)n1	?	11%	-101*	?	?	?
CCOC(=O)/C(=C/c1ccc(OC(F)F)cc1)C1=Nn2c(nnc2-c2ccc(Cl)cc2)SC1	?	13µM*	-98*	?	11µM*	?
CC(C)CNC(=O)c1cc([N+](=O)[O-])ccc1N1CCOCC1	2%	-17%	48	-8%	-5%	3%
CCc1c(C)c2cc3c(c(C)c2oc1=O)OCN(CCc1ccccc1F)C3	?	-10%	34	-30%	-2%	13%[46.1 µM]
COC(=O)C1=C(C)N(Cc2ccccc2)C(=NCc2ccc(OC)cc2)N[C@H]1c1ccccc1	·	0%	-37	-23%	?	·
COc1cccc(-c2c(-c3cc(OC)cc(OC)c3)n(C)c3ccc(-c4cnc(N5CCOCC5)nc4)cc23)c1	·	-17%	-65*	-9%	?	·
CC(=O)c1c(C)[nH]c(C(=O)OCC(=O)NCc2ccc(Cl)cc2)c1C	·	?	-37	·	·	·
Cc1ccc(CN2C[C@@H](Sc3nc(C)cc(C)n3)C[C@H]2C(=O)N2CCN(c3ccccc3F)CC2)cc1	·	30%	·	-13%	14%	·
O=C(NC1CCCCCC1)C1c2ccccc2C(=O)N1Cc1ccccc1Cl (stereo unspecified)	-10%[46.1 µM]	-11%	-6	-1%	-6%	?
COc1ccccc1/C=C(/C(=O)OCC(=O)Nc1ccc(N(C)C)cc1)c1ccccc1	5%	-19%	-16	i	-12%	32%
CCOC(=O)[C@]12CCCC=C1N(Cc1ccc(Cl)cc1Cl)C(=O)[C@H](CC(=O)NCc1cccc(C(F)(F)F)c1)C2	·	-28%	-13	-20%	-19%	·
Cc1cc(C(=O)CSc2nnc(N)s2)c(C)n1Cc1cccs1	0.35µM*	-71%	-34	-15%	-25%	1.6µM*
O=C1CC(c2ccccc2)Cc2[nH]c(=O)c(C(=O)O)cc21 (stereo unspecified)	·	·	·	35%	-4%	·
O=C(COc1ccc(Br)cc1CO)Nc1ccc(F)cc1	9%	-5%	-2	-17%[1.46 µM]	-20%	1%
Cc1ccc(S(=O)(=O)N2CCOCC2)cc1NC(=O)COc1ccc(C(=O)c2ccccc2)cc1	·	20µM*	21	·	·	·
Cc1cccc(OCCN2C(=O)C(=O)c3cccc(C)c32)c1	12%	-9%	-31	-1%	-9%	?
CC(=O)c1c(C)[nH]c(C(=O)OCC(=O)Nc2cc(Cl)ccc2[N+](=O)[O-])c1C	·	28µM*	100	·	·	-2%
COc1cc(CN(C2CCCCC2C)S(=O)(=O)c2ccc(S(=O)(=O)NC3CC3)cc2)cc(OC)c1OC (stereo unspecified)	?	-29%	-20	?	-25%	10µM*
O=C1/C(=C/c2ccc(O)cc2)SC(=S)N1Cc1cccnc1	8%	-1%	?	i	1%	?
COc1ccc(/C=N/NC(=O)c2ccc(NC(=O)c3ccccc3Br)cc2)cc1	18µM*	-9%	-91*	i	-12%	-26%
CC(=O)C1=C(c2ccc(Cl)c(Cl)c2)N(C(C)=O)n2cnnc2S1	?	?	-99*	?	-26%[7.34 µM]	·
CCc1ccc(NC(=S)NC2CCN(Cc3ccccc3)CC2)cc1	?	-25%	-77*	?	?	?
